This is an account of results in the supplement of paper PMC6089552.

Among all 3,200 compounds or so, about 300 (9.4%) showed activity. This excerpt belongs to a sample that is enriched for actives.

The test deals with A673/TR/shEF. Kind of test: cell viability (LOESS-normalised, relative to median of negative controls) (log2 ratio); higher = more viable cells (less compound effect), active = hit call of the paper (over 3 MAD below the median). The note with it: treatment time: 72 h. In a few lines:
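For three days, A673/TR/shEF Ewing sarcoma cells in 384-well plates (1,500 per well) were treated with library compounds at two or more concentrations or with DMSO controls, after doxycycline had been added or withheld 24 h beforehand to induce EWS-FLI1 shRNA knockdown. Viability was read by CellTiter-Glo luminescence on an Envision reader. The data were LOESS-corrected per plate, divided by the median of negative controls and log2-transformed.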

[1] abbreviates: 0.25 µM, library screen: screen2, EWS-FLI1 expression: high (no doxycycline).
Setting [2] is: 0.25 µM, library screen: screen2, EWS-FLI1 expression: low (doxycycline-induced shRNA knockdown).
Where [3] appears, read: 2.5 µM, library screen: screen2, EWS-FLI1 expression: high (no doxycycline).
[4] abbreviates: 2.5 µM, library screen: screen2, EWS-FLI1 expression: low (doxycycline-induced shRNA knockdown).
Where [5] appears, read: 0.25 µM, library screen: screen1, EWS-FLI1 expression: high (no doxycycline).
The mark [6] stands for this setting: 0.25 µM, library screen: screen1, EWS-FLI1 expression: low (doxycycline-induced shRNA knockdown).
Setting [7] is: 2.5 µM, library screen: screen1, EWS-FLI1 expression: high (no doxycycline).
[8] abbreviates: 2.5 µM, library screen: screen1, EWS-FLI1 expression: low (doxycycline-induced shRNA knockdown).

`Cc1cccc(C)c1NC(=O)C[N+](C)(C)C`: the “cell viability (log2)” value is 0.174 (inactive) under setting [1], 0.0998 (inactive) under setting [2], 0.0786 (inactive) under setting [3] and 0.0656 (inactive) under setting [4].
`CCN(CC)CC(=O)Nc1c(C)cccc1C`: the “cell viability (log2)” value was 0.148 (inactive) (0.103 µM, library screen: screen3, EWS-FLI1 expression: high (no doxycycline)); 0.0138 (inactive) (0.103 µM, library screen: screen3, EWS-FLI1 expression: low (doxycycline-induced shRNA knockdown)); 0.147 (inactive) under setting [5]; 0.00307 (inactive) under setting [6]; 0.111 (inactive) under setting [1]; 0.106 (inactive) under setting [2]. Moreover, the “cell viability (log2)” value is 0.0507 (inactive) (0.308 µM, library screen: screen3, EWS-FLI1 expression: high (no doxycycline)); 0.127 (inactive) (0.308 µM, library screen: screen3, EWS-FLI1 expression: low (doxycycline-induced shRNA knockdown)); 0.13 (inactive) (0.926 µM, library screen: screen3, EWS-FLI1 expression: high (no doxycycline)); 0.0501 (inactive) (0.926 µM, library screen: screen3, EWS-FLI1 expression: low (doxycycline-induced shRNA knockdown)); 0.157 (inactive) under setting [7]; 0.131 (inactive) under setting [8]. The “cell viability (log2)” value by setting is: under setting [3], 0.0975 (inactive); under setting [4], 0.0477 (inactive); (2.8 µM, library screen: screen3, EWS-FLI1 expression: high (no doxycycline)) 0.00489 (inactive); (2.8 µM, library screen: screen3, EWS-FLI1 expression: low (doxycycline-induced shRNA knockdown)) 0.0234 (inactive); (8.3 µM, library screen: screen3, EWS-FLI1 expression: high (no doxycycline)) 0.0246 (inactive); (8.3 µM, library screen: screen3, EWS-FLI1 expression: low (doxycycline-induced shRNA knockdown)) 0.018 (inactive). Also, the “cell viability (log2)” value is -0.278 (active) (25 µM, library screen: screen3, EWS-FLI1 expression: high (no doxycycline)) and 0.0253 (inactive) (25 µM, library screen: screen3, EWS-FLI1 expression: low (doxycycline-induced shRNA knockdown)).
Regarding `Cc1nc(-c2ccc(NC(=O)c3ccccc3)cc2)cs1`, the “cell viability (log2)” value is 0.118 (inactive) under setting [5], 0.115 (inactive) under setting [6], 0.0995 (inactive) under setting [7] and 0.089 (inactive) under setting [8].
Turning to `Nn1c(SCC(=O)c2ccc(Cl)cc2)nc2ccccc2c1=O`, the “cell viability (log2)” value runs as follows: under setting [5], 0.102 (inactive); under setting [6], 0.0418 (inactive); under setting [7], 0.24 (inactive); under setting [8], 0.000811 (inactive).
With `NC[C@@H]1O[C@H](O[C@H]2[C@@H](O)[C@H](O[C@@H]3[C@@H](O)[C@H](N)C[C@H](N)[C@H]3O[C@H]3O[C@H](CO)[C@@H](O)C[C@H]3N)O[C@@H]2CO)[C@H](N)[C@@H](O)[C@@H]1O[C@H]1O[C@H](CO)[C@@H](O)[C@H](O)[C@@H]1O`, the “cell viability (log2)” value is, setting by setting: under setting [5], 0.156 (inactive); under setting [6], 0.0397 (inactive); under setting [7], 0.0315 (inactive); under setting [8], 0.0591 (inactive).
Regarding `CC(=O)Nc1cccc(O)c1`, the “cell viability (log2)” value is 0.142 (inactive) under setting [5], 0.0568 (inactive) under setting [6], 0.211 (inactive) under setting [7] and -0.0215 (inactive) under setting [8].
On the same counts, the results for `COC(=O)c1c(C)cc(OC(=O)c2c(C)cc(O)c(CO)c2O)c(C)c1O` are 0.129 (inactive), 0.0318 (inactive), 0.139 (inactive) and 0.0883 (inactive).
On the same counts, the results for `CN=C(N)NCCCC(N)C(=O)O` (configuration not stated) are 0.0723 (inactive), 0.0246 (inactive), -0.0207 (inactive) and -0.0108 (inactive).
The matching figures for `Cc1cc(=O)c2c(O)c3c(cc2o1)OCC(C)CC3` (configuration not stated): 0.0148 (inactive), 0.14 (inactive), 0.0878 (inactive) and 0.127 (inactive).
As for `C[C@]12CC[C@@H](O)C[C@H]1CC[C@@H]1[C@@H]2C(=O)C[C@@]2(C)[C@H]1CC[C@]2(O)C(=O)CO`, the “cell viability (log2)” value reads like this: under setting [5], 0.162 (inactive); under setting [6], 0.116 (inactive); under setting [7], 0.185 (inactive); under setting [8], 0.0107 (inactive).
`Cc1ccc(NC(=O)c2cccc(N(C)C)c2)cc1NC(=O)c1ccc(O)cc1`: the “cell viability (log2)” value by setting is: (0.025 µM, library screen: screen1, EWS-FLI1 expression: high (no doxycycline)) 0.191 (inactive); (0.025 µM, library screen: screen1, EWS-FLI1 expression: low (doxycycline-induced shRNA knockdown)) -0.0357 (inactive); under setting [5], 0.277; under setting [6], 0.139 (inactive); under setting [7], -0.147 (active); under setting [8], 0.168 (inactive). Besides, the “cell viability (log2)” value by setting is: (25 µM, library screen: screen1, EWS-FLI1 expression: high (no doxycycline)) -0.322 (active); (25 µM, library screen: screen1, EWS-FLI1 expression: low (doxycycline-induced shRNA knockdown)) 0.196 (inactive).
Take `CC1(C)Oc2ccc3ccc(=O)oc3c2C[C@H]1O`: the “cell viability (log2)” value runs as follows: under setting [5], 0.0366 (inactive); under setting [6], -0.00203 (inactive); under setting [7], 0.0909 (inactive); under setting [8], 0.0204 (inactive).
On the same counts, the results for `CC(C)=CCCC(C)(O)C1CC=C(C)CC1` (configuration not stated) are 0.0431 (inactive), -0.0174 (inactive), 0.0996 (inactive) and 0.0501 (inactive).
